Source: PubChem BioAssay AID686978 (National Center for Advancing Translational Sciences (NCATS), 2013)
The whole screen tested about 420,000 compounds, of which about 64,000 (15%) were called active. About 27% were inconclusive and are not listed. Only a sample is shown. A number with no mark means an inactive call. Calls follow the shape of the dose curve; as a rule, active = well fitted inhibition curve with a large enough effect; inconclusive = small, poorly fitted or top-dose-only effect; inactive = flat fitted curve, though single readings scatter.

Assay: qHTS for Inhibitors of human tyrosyl-DNA phosphodiesterase 1 (TDP1): qHTS in cells in absence of CPT; also: nearly all actives have a fitted effect of over 55% in size
Details: DT40 Tdp1-/- hTDP1 cells, no CPT, ATP luminescence, 48 h; activity change, negative = growth inhibition: at 46.2 µM (top of the series)
Procedure, shortened: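 Stably hTDP1-transfected Tdp1-null chicken DT40 cells were treated with library compounds minus camptothecin and grown for at least 48 hr at 37 °C, after which cellular ATP was quantified by luminescence.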
% is scaled to controls: 0 for no effect and ±100 for the full control effect; potency is read from the fitted curve at half-maximal effect.

Row | SMILES | Potency | activity change, negative = growth inhibition
1 | COc1ccc2c(c1)SC(C)CC2=O (centres undefined) | inactive | –
2 | COc1cccc(-c2cnc(OC(C)(C)C)nc2OC(C)(C)C)c1 | – | -27.7%
3 | Cc1ccc(CC(=O)N(C)CC(=O)N(CC(C)C)c2c(N)n(CC(C)C)c(=O)[nH]c2=O)cc1C | – | -14.8%
4 | Cc1ccc(C2Nc3ccccc3C(=O)N2CCN2CCNC2=O)cc1 (centres undefined) | – | -10.8%
5 | COc1ccc(NS(=O)(=O)c2ccc(N3CCN(CCO)CC3)c([N+](=O)[O-])c2)cc1 | 3.66 µM (active) | –
6 | Cc1ccc(N/C=C/C(=O)c2ccccc2)cc1C | – | -14%
7 | C=CCOC(=O)C1=C[C@@H](c2ccccc2)C[C@@H](OCc2ccc(CO)cc2)O1 | – | -21.2%
8 | COc1cccc(-c2nc3n(n2)C(c2ccccc2Cl)C(C(N)=O)=C(C)N3)c1 (centres undefined) | – | -28.2%
9 | O=C(c1ccc2c(c1)C(=O)N(Cc1ccncc1)C2=O)N1CCN(S(=O)(=O)c2ccc(OC(F)(F)F)cc2)CC1 | – | -20%
10 | CC(C)CCOc1ccc(C(=O)C[N+]2(C)CCOCC2)cc1 | 18.4 µM (active) | –
11 | CCn1nc(C(=O)NNC(=O)C2CSC3(C)CCC(=O)N23)c2ccccc2c1=O (centres undefined) | – | -9.61%
12 | Nc1nonc1-n1nnc(C(=O)N/N=C\c2ccncc2)c1CN1CCCCC1 | – | -5.18%
13 | C/C(CC(O)(/C=N/O)c1ccccc1)=N\O (centres undefined) | – | -2.03%
14 | CCc1cc(CNC(=O)CC2C(=O)NCCN2CC2CCCCC2)on1 (centres undefined) | – | 13.8%
15 | Cc1cccc(-n2c(C)cc(/C=N/NC(N)=S)c2C)c1 | 5.8 µM (active) | –
16 | COc1ccc(CCNC(=O)Cc2ccc(C)cc2)cc1OC | – | -22%
17 | O=S(=O)(Oc1ccccc1C(=S)N1CCOCC1)c1ccc(Cl)cc1 | – | -24.6%
18 | CCCOC(=O)c1[nH]c2c(c1C)C(=O)CC(c1cccs1)C2 (centres undefined) | 0.58 µM (active) | –
19 | Cc1ccccc1NC(=O)NCc1ccco1 | – | 8.72%
20 | COC(=O)/C=C/C(=O)NCc1ccco1 | – | -5.88%
21 | CCCOc1ccc(NC(=O)CC2C(=O)N(c3ccccc3)C(=O)N2Cc2ccco2)cc1 (centres undefined) | 20.6 µM (active) | –
22 | COc1ccc(CCNC(=O)COC(=O)c2cc(=O)c3ccccc3o2)cc1 | – | 12%
23 | COc1ccc(-n2cnc3cc(C(=O)NC4CCCC4)ccc32)cc1 | – | -25.9%
24 | CC(=O)c1cc(C#N)c(N2CC(C)OC(C)C2)nc1C (centres undefined) | – | 15.6%
25 | COC(=O)Cc1ccc(NC(=S)NCc2ccco2)cc1 | – | -22.3%
26 | CCOC(=O)N1CCN(C(=O)C2CCN(Cc3ccc(OC)cc3OC)CC2)CC1 | – | -4.56%
27 | CCOc1cccc(/C(O)=C2/C(=O)C(=O)N(CCOC)C2c2ccncc2)c1 (centres undefined) | – | -0.467%
28 | COC(=O)[C@@H]1C[C@H](NC(=O)c2ccccc2C(F)(F)F)CN1Cc1cccc(O)c1 | – | -9.99%
29 | O=C1CC(c2ccccc2)C(=O)N2C(=O)CC(c3ccccc3)C(=O)N12 (centres undefined) | – | -3.36%
